The source of these data is paper PMC5540273 (PLoS ONE, 2017).

Test systems include CDK8; CDK9; CDKL1; CDKL2; CDKL3; CDKL5; CHEK1; CHEK2; CIT; CLK1; CLK2; CLK3; CLK4; CSF1R-autoinhibited; CSF1R; CSK; CSNK1A1L; CSNK1A1; CSNK1D; CSNK1E.
Holding throughout (details): concentration: 1 μM, replicates: in singlicate; n = 1
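Further: KINOMEscan kinase panel screen.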

Regarding `CN(C)Cc1ccc(-c2ccc3c(Nc4ccc(Oc5ccccn5)cc4)ccnc3c2)o1` [GW567148], the “%Inh” value worked out at 4% in the experiment with CDK8; 0% with CDK9; 0% with CDKL1; 11% in the experiment on CDKL2; 0% in the experiment with CDKL3; 0% in the experiment on CDKL5. Further, the “%Inh” value is 0% with CHEK1; 82% in the experiment with CHEK2; 0% in the experiment on CIT; 0% in the experiment with CLK1; 0% in the experiment with CLK2; 12% in the experiment on CLK3. Also, the “%Inh” value with CLK4 is listed as 0%; in the experiment on CSF1R-autoinhibited, 11%; with CSF1R, 38%; with CSK, 82%; with CSNK1A1L, 9%; in the experiment on CSNK1A1, 0%. The results for the “%Inh” value in the experiment with CSNK1D and in the experiment with CSNK1E were 0% and 23%, respectively.
For the molecule `Cl.Cl.NCC(NCc1ccc(-c2ccnc3[nH]ccc23)s1)c1ccccc1` (stereo not drawn) [GSK1321565], the “%Inh” value came to 39% in the experiment with CDK8; 0% in the experiment with CDK9; 0% in the experiment on CDKL1; 13% in the experiment with CDKL2; 0% in the experiment on CDKL3; 0% with CDKL5. The “%Inh” value in the experiment on CHEK1 is reported as 0%; in the experiment with CHEK2, 33%; in the experiment on CIT, 93%; in the experiment with CLK1 it was 89%; in the experiment on CLK2, 43%; with CLK3, 45%. Also, the “%Inh” value with CLK4 was found to be 88%; in the experiment on CSF1R-autoinhibited, 19%; with CSF1R it was 50%; in the experiment with CSK, 0%; in the experiment with CSNK1A1L, 16%; in the experiment on CSNK1A1 it was 10%. Moreover, the results for the “%Inh” value in the experiment with CSNK1D and with CSNK1E were 26% and 64%, respectively.
For the molecule `c1ccc(-c2cnc3nccnn23)cc1` [AH20685], the “%Inh” value with CDK8 is given as 49%; with CDK9, 0%; in the experiment with CDKL1 it was 11%; in the experiment on CDKL2, 0%; in the experiment on CDKL3, 0%; in the experiment with CDKL5 it was 8%. Also, the “%Inh” value with CHEK1 is 0%; in the experiment with CHEK2 it was 0%; in the experiment with CIT, 0%; with CLK1 it was 4%; in the experiment with CLK2, 0%; with CLK3, 0%. Also, the “%Inh” value in the experiment on CLK4 is 11%; in the experiment on CSF1R-autoinhibited it was 14%; with CSF1R, 0%; with CSK it was 0%; in the experiment on CSNK1A1L it was 0%; in the experiment on CSNK1A1, 0%. The “%Inh” value is 11% in the experiment on CSNK1D and 0% in the experiment with CSNK1E.
Take `c1ccc(Oc2ccc(Nc3ccnc4cc(-c5ccc(CNCCN6CCOCC6)o5)ccc34)cc2)nc1` [GW567145]: the “%Inh” value with CDK8 is listed as 55%; in the experiment with CDK9 it was 0%; with CDKL1, 2%; in the experiment on CDKL2, 9%; in the experiment with CDKL3, 0%; in the experiment on CDKL5, 0%. Besides, the “%Inh” value was determined as 0% in the experiment on CHEK1; 90.6% in the experiment with CHEK2; 7% in the experiment on CIT; 17% with CLK1; 0% in the experiment with CLK2; 0% in the experiment with CLK3. Moreover, the “%Inh” value with CLK4 is 0%; in the experiment on CSF1R-autoinhibited, 40%; in the experiment with CSF1R, 68%; in the experiment on CSK, 77%; in the experiment on CSNK1A1L, 0%; with CSNK1A1 it was 0%. Moreover, the “%Inh” value with CSNK1D and in the experiment with CSNK1E was 0% throughout.
Consider `CC(=O)N1CCN(c2ccc(Nc3nccc(-c4sc(C(C)C)nc4-c4cccc(NS(=O)(=O)c5cccc(Cl)c5)c4)n3)cn2)CC1` [GSK1660437], for which the “%Inh” value in the experiment with CDK8 amounted to 7%; in the experiment on CDK9, 68%; with CDKL1, 31%; in the experiment on CDKL2, 99%; in the experiment on CDKL3, 0%; in the experiment on CDKL5 it was 73%. Also, the “%Inh” value in the experiment on CHEK1 is listed as 1%; in the experiment with CHEK2 it was 0%; with CIT, 71%; with CLK1, 11%; in the experiment with CLK2, 0%; in the experiment on CLK3, 0%. The “%Inh” value with CLK4 is listed as 17%; in the experiment with CSF1R-autoinhibited it was 0%; with CSF1R, 36%; in the experiment with CSK it was 95.4%; with CSNK1A1L, 0%; with CSNK1A1, 23%. For the same molecule, the “%Inh” value with CSNK1D and in the experiment with CSNK1E was 0% throughout.
For the molecule `O=C(Nc1n[nH]c2cc(-c3ccoc3)ccc12)C1CC1` [SB-738481], the “%Inh” value amounted to 11% in the experiment on CDK8; 2% in the experiment with CDK9; 18% with CDKL1; 87% in the experiment on CDKL2; 10% with CDKL3; 50% with CDKL5. Besides, the “%Inh” value in the experiment on CHEK1 is 0%; with CHEK2, 6%; in the experiment on CIT, 0%; in the experiment on CLK1, 23%; with CLK2, 73%; with CLK3, 13%. The “%Inh” value with CLK4 stood at 9%; in the experiment on CSF1R-autoinhibited, 0%; with CSF1R it was 2%; in the experiment on CSK, 0%; in the experiment on CSNK1A1L it was 5%; in the experiment with CSNK1A1, 0%. Also, the “%Inh” value in the experiment with CSNK1D is given as 2%; in the experiment on CSNK1E it was 0%.
In the case of `COc1cc(Nc2nccc(-c3c(-c4cccc(NC(=O)c5c(F)cccc5F)c4)nn4ncccc34)n2)cc(OC)c1OC` [GSK327238], the “%Inh” value with CDK8 turned out to be 4%; in the experiment with CDK9 it was 0%; with CDKL1, 20%; with CDKL2, 13%; in the experiment with CDKL3 it was 62%; in the experiment on CDKL5, 10%. Besides, the “%Inh” value in the experiment with CHEK1 came to 0%; in the experiment with CHEK2, 14%; in the experiment on CIT, 71%; in the experiment on CLK1, 23%; with CLK2, 0%; in the experiment with CLK3, 0%. In addition, the “%Inh” value in the experiment on CLK4 is listed as 2%; in the experiment on CSF1R-autoinhibited, 55%; in the experiment with CSF1R, 100%; in the experiment on CSK, 98.1%; in the experiment on CSNK1A1L, 7%; in the experiment with CSNK1A1, 0%. In addition, the results for the “%Inh” value in the experiment on CSNK1D and in the experiment on CSNK1E were 23% and 94.7%, respectively.
As to `Cn1cc(-c2[nH]c3cc(NC(=O)[C@H](N)C4CCCCC4)cc4c3c2C=NNC4=O)cn1`, the “%Inh” value was found to be 0% in the experiment with CDK8; 0% in the experiment on CDK9; 16% with CDKL1; 0% in the experiment with CDKL2; 18% in the experiment on CDKL3; 0% in the experiment with CDKL5. In addition, the “%Inh” value was found to be 98.4% with CHEK1; 96.6% with CHEK2; 97.5% with CIT; 56% with CLK1; 16% in the experiment on CLK2; 13% in the experiment with CLK3. Moreover, the “%Inh” value turned out to be 55% in the experiment on CLK4; 49% in the experiment with CSF1R-autoinhibited; 100% with CSF1R; 71% with CSK; 3% in the experiment on CSNK1A1L; 24% in the experiment with CSNK1A1. Moreover, the results for the “%Inh” value with CSNK1D and in the experiment with CSNK1E were 14% and 11%, respectively.
For the molecule `COC(=O)Nc1nc2cc(Oc3ccc(NC(=O)Nc4cc(C(F)(F)F)ccc4F)cn3)ccc2[nH]1.Cl.Cl` [GW681170], the “%Inh” value worked out at 100% in the experiment on CDK8; 0% with CDK9; 29% in the experiment on CDKL1; 98.3% in the experiment with CDKL2; 56% with CDKL3; 0% in the experiment on CDKL5. In addition, the “%Inh” value in the experiment on CHEK1 amounted to 0%; with CHEK2, 24%; with CIT, 100%; in the experiment with CLK1, 42%; in the experiment on CLK2, 8%; in the experiment with CLK3 it was 0%. For the same molecule, the “%Inh” value is recorded as 61% in the experiment on CLK4; 0% in the experiment on CSF1R-autoinhibited; 67% in the experiment with CSF1R; 0% in the experiment with CSK; 0% in the experiment on CSNK1A1L; 0% with CSNK1A1. Further, the “%Inh” value was determined as 6% with CSNK1D and 0% in the experiment on CSNK1E.
